Source: PubChem BioAssay (National Center for Advancing Translational Sciences (NCATS))
HEK293 tox: Cytotoxic Profiling in HEK 293 Cell Line of Diverse Libraries Using Quantitative High-Throughput Screening | HEK 293 viability, ATP luminescence (CellTiter-Glo), 48-72 h | Potency, µM (top dose mostly 115 µM), without a hit: at the top dose activity change, negative = cytotoxicity, most hits filed as inhibitors | 94,000 tested, 6.6% active; further: nearly all actives have a fitted effect of over 60% in size
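HEK 293 cells seeded at 250 cells/well were exposed to compound for 48 or 72 hr at 37 degree Celsius. Viability taken as ATP content by CellTiter-Glo luminescence.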
NPR1 antag: Natriuretic polypeptide receptor (hNpr1) antagonism - Primary qHTS. Atrial natriuretic peptide receptor 1 (Homo sapiens), P16066. HEK293 hNpr1 GloSensor cGMP, ANP-stimulated luminescence. Potency, µM (series often up to 46.3 µM), for inactives: at the highest dose activity change, negative = inhibition, usual class: inhibitors. 76,000 tested, 1.6% active. AID 1347048, 2019; calls by dose curve; further: nearly all actives have a fitted effect of over 60% in size
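Compound pre-incubated 30 min at room temperature on GloSensor-loaded HEK293 cells stably carrying hNpr1 and the pGS-40F cGMP biosensor. Stimulation uses hNppA at 0.1 nM final; luminescence is taken at baseline and 20 min post-agonist.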
3T3 cytotox: Cytotoxic Profiling in NIH 3T3 Cell Line of Diverse Libraries Using Quantitative High-Throughput Screening; NIH 3T3 viability, CellTiter-Glo ATP luminescence, 48-72 h; AID 1345082, 2018; 94,000 tested, 4.3% active; Potency, µM (series often up to 96.7 µM), for the others: top-dose activity change, negative = cytotoxicity, hits mostly inhibitors; further: nearly all actives have a fitted effect of over 55% in size
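Viability of NIH 3T3 cells after 48 or 72 hr compound treatment at 37 °C was assessed by CellTiter-Glo, with luminescence imaged following a 10 min room-temperature step.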
GPT2 inh: Primary qHTS assay for inhibitors of Glutamate pyruvate transaminase 2 (GPT2); Alanine aminotransferase 2 (Homo sapiens), Q8TD30; Recombinant GPT2, coupled pyruvate oxidase/HRP Amplex Red fluorescence; Potency, µM (top dose mostly 57.7 µM), for inactives: at the top dose activity change, negative = inhibition, actives largely listed as inhibitors; 100,000 tested, 0.25% active; further: nearly all actives have a fitted effect of over 60% in size
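Fluorescence of coupled pyruvate oxidase/HRP/Amplex Red system (50uM Amplex, 30 min, dark) reports pyruvate formed by GPT2. Enzyme reaction: 10ng/uL GPT2, 2mM L-alanine, 250uM a-KG, 30 min room temperature, pH 7.5; 50uM AOA control.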
Luciferase inh: Firefly luciferase inhibition profiling of diverse chemical library using quantitative high-throughput screening | Luciferin 4-monooxygenase (Photinus pyralis), P08659 | purified P. pyralis luciferase, luminescence, biochemical | Potency, µM (series often up to 115 µM), actives largely listed as inhibitors | 76,000 tested, 2.5% active | AID 1347043, 2019; further: nearly all actives have a fitted effect of over 65% in size
Target sequence (P08659 whole entry, looked up): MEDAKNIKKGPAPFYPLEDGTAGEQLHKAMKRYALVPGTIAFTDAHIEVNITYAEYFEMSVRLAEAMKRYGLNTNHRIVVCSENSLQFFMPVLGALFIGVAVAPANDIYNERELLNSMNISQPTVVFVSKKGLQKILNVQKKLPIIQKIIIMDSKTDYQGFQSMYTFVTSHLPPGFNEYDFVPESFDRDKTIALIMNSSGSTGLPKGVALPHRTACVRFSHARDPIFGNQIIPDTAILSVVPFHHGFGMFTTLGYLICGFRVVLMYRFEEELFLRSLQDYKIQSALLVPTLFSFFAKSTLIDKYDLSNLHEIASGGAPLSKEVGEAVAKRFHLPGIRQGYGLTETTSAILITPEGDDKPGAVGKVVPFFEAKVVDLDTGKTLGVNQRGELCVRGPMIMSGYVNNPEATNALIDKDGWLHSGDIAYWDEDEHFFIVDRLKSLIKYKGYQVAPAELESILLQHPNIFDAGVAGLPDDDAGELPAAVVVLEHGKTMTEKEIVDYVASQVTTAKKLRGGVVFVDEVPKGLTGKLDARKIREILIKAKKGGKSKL
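Purified P. pyralis luciferase (10nM final) in 50mM Tris acetate pH 7.5, 10mM Mg acetate, 0.01% Tween-20, 0.05% BSA with 10uM D-luciferin and 10uM ATP. Compounds titrated qHTS. Luminescence imaged on CCD.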
An asterisk follows results filed as active; [ ] = remark or other dose. In the library only some 10% were active in any assay of this set; here they are far more common. Unless noted, the call rests on the fitted dose curve; in most records, active means well fitted curve in the direction sought with a large enough effect; inconclusive means small, poorly fitted or top-dose-only effect, or another doubt; inactive means no such curve, though single readings can be large; an effect the other way counts as inactive or inconclusive. On the % scale 0 is the no-effect control and ±100 the full control effect; potency means the concentration at half of the fitted maximal effect.

Screening Cc1cc(C)n(CCC(=O)N2CC(c3noc(COc4ccccc4)n3)C2)n1 returned HEK293 tox -15.5%, 3T3 cytotox -24.4% and GPT2 inh inconclusive.
Screening Cc1cc(=O)n(CC(=O)Nc2ccccc2C)c(N2CCC(C)CC2)n1 returned HEK293 tox inconclusive, NPR1 antag -0.2%, 3T3 cytotox inconclusive, GPT2 inh inactive and Luciferase inh inactive.
`COc1ccc(Nc2ccnc(N3CCCC(C(=O)NCc4cccs4)C3)n2)cc1` (configuration not stated) gave HEK293 tox 35.5µM*, 3T3 cytotox 35.5µM* and GPT2 inh inconclusive.
Screening CC(C)S(=O)(=O)c1ncc(CN(C)Cc2cnn(C)c2)n1CCc1ccccc1 returned HEK293 tox -6.1%, NPR1 antag -6.9%, 3T3 cytotox -19.3%, GPT2 inh -2.2% and Luciferase inh inactive.
For O=c1n(-c2cccc(Cl)c2)nc2n1CCN(Cc1ccccc1)C2 the results were HEK293 tox inconclusive, 3T3 cytotox inconclusive and GPT2 inh 2.6%.
For CC(=O)N1CCN(C(=O)c2ccc3nnc(-c4cccc(C(F)(F)F)c4)n3c2)CC1 the results were HEK293 tox -0.6%[172 µM], 3T3 cytotox -10.2%[138 µM] and GPT2 inh -27.3%[88.5 µM].
CC#CCn1cc2c3c(cccc31)[C@H](CC(C)C)N[C@H](C(=O)N1CCN(C(C)=O)CC1)C2 was read as HEK293 tox inconclusive, NPR1 antag 5.3%[70.6 µM], 3T3 cytotox inconclusive, GPT2 inh -11.8%[88.5 µM] and Luciferase inh inactive.
Screening O=C(Nc1ccc2c(N3CCOCC3)ncnc2c1)c1cccc(Cl)c1 returned HEK293 tox inconclusive, NPR1 antag -2.8%, 3T3 cytotox 7.08µM*, GPT2 inh -4.4% and Luciferase inh inactive.
`Cc1ncsc1C1N(C2CCN(C(=O)COc3ccccc3)CC2)C(=O)C12CCCC2` (configuration not stated) gave HEK293 tox -1.3%, NPR1 antag 6.5%, 3T3 cytotox inconclusive, GPT2 inh -3.4% and Luciferase inh inactive.
Cc1ccc(N(C)C2CN(C(=O)OC(C)(C)C)C2)cc1 was read as HEK293 tox inconclusive, 3T3 cytotox -24.0%[138 µM] and GPT2 inh inactive.
For CN(Cc1ccccc1)C1CCCc2ccccc21 (configuration not stated) the results were HEK293 tox -21.7%[172 µM], NPR1 antag -0.2%[70.6 µM], 3T3 cytotox -21.0%[138 µM], GPT2 inh inactive and Luciferase inh inactive.
For O=C(NCCc1ccccc1)Nc1cccc(-c2ccc(N3CCCCC3)nn2)c1 the results were HEK293 tox inconclusive, NPR1 antag 8.91µM*, 3T3 cytotox -26.8%, GPT2 inh -9.9% and Luciferase inh 0.251µM*.
O=C(NCC1CNCCOC1)c1ccc2nc(-c3ccc(F)cc3)cn2c1 (configuration not stated) was read as HEK293 tox inconclusive, NPR1 antag -5.8%, 3T3 cytotox inconclusive, GPT2 inh -4.7% and Luciferase inh inconclusive.
For COc1ccc(-c2noc([C@@H]3C[C@@H](O)CN3Cc3ccc(S(C)(=O)=O)cc3)n2)cc1 the results were HEK293 tox -19.5%[172 µM], NPR1 antag -5.4%[70.6 µM], 3T3 cytotox -16.3%[174 µM], GPT2 inh 1.0%[88.5 µM] and Luciferase inh inactive.
O=C(Cc1ccccc1)N1CCC(Oc2cnc3c(ccn3-c3cncnc3)c2)CC1 was read as HEK293 tox 56.2µM*, NPR1 antag -13.7%[70.6 µM], 3T3 cytotox inconclusive, GPT2 inh -18.9%[88.5 µM] and Luciferase inh inactive.
CC(C)(O)CCc1cccc(C(=O)NCCNc2cccnc2)c1 was read as HEK293 tox 31.6µM*, NPR1 antag -6.3%, 3T3 cytotox inconclusive, GPT2 inh inconclusive and Luciferase inh inactive.
Screening Cc1cnc(-c2cccnc2)n1CC1CCN(S(=O)(=O)Cc2ccccc2)CC1 returned HEK293 tox inconclusive, NPR1 antag 0.4%, 3T3 cytotox -18.3%, GPT2 inh inactive and Luciferase inh inactive.
Screening O=C(c1nnc(COc2ccc(F)cc2)n1-c1ccccc1)N1CCC[C@@H]1C(c1ccccc1)c1ccccc1 returned HEK293 tox inconclusive, NPR1 antag -7.5%, 3T3 cytotox 6.31µM*, GPT2 inh 1.7% and Luciferase inh inactive.
Screening Cc1noc(C)c1[S+](=O)([O-])N1CCCN(c2ccc3nnc(-c4ccccc4)n3n2)CC1 returned HEK293 tox 79.4µM* and 3T3 cytotox -29.7%.
Screening CCCN(CC1CC1)C(=O)[C@@H]1COCC(=O)N1Cc1ccccc1 returned HEK293 tox 4.9%, NPR1 antag 0.1%, 3T3 cytotox -17.4%, GPT2 inh -26.6% and Luciferase inh inactive.
`Cn1ncc2c(C(=O)Nc3ccccc3F)cc(-c3cccc(F)c3)nc21` gave HEK293 tox 3.8% and 3T3 cytotox 3.7%.
Screening COc1ccc(-c2cc(C(=O)NCc3cccc(C(F)(F)F)c3)c3cnn(C)c3n2)cc1 returned HEK293 tox 35.5µM*, 3T3 cytotox 31.6µM* and GPT2 inh 2.7%.
Screening COCCS(=O)(=O)c1ncc(CN2CC[C@@H]3CCCC[C@H]3C2)n1Cc1ccccc1 returned HEK293 tox 44.7µM*, NPR1 antag -3.8%, 3T3 cytotox inconclusive, GPT2 inh 4.7% and Luciferase inh inactive.
For C[S+](=O)([O-])Nc1cccc(Nc2cnc3ccc(-c4ccc(F)cc4)nn23)c1 the results were HEK293 tox 79.4µM*, NPR1 antag -20.8%[70.6 µM], 3T3 cytotox inconclusive, GPT2 inh inconclusive and Luciferase inh inconclusive.
